# Laboratory results from PubChem BioAssay (NCI).
# The panel holds about 83,000 compounds, 20% with a hit somewhere; the sample as a whole holds those more often.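 Treatment: one concentration, 48 hours, 96-well format. Scoring: percent growth, with anything below 10 considered active.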 Unmarked numbers belong to inactive results. The source made the active and inactive calls.
# Legend:
# Experiment in all cases: NCI-60 one-dose screen, 48 h (100 = growth as untreated, 0 = no growth, -100 = all killed)
# Conditions in all cases: 10 µM unless noted
# [1] = system: DU-145 prostate
# [2] = system: K-562 leukemia
# [3] = system: MALME-3M melanoma
# [4] = system: MDA-MB-231 breast
# [5] = system: RXF 393 renal
# [6] = system: SF-268 CNS
# [7] = system: SF-295 CNS
# [8] = system: SF-539 CNS
# [9] = system: UACC-257 melanoma
# [10] = system: M14 melanoma
# [11] = system: HCT-15 colon
# [12] = system: SNB-19 CNS
# [13] = system: U251 CNS
# [14] = system: PC-3 prostate
# [15] = system: SK-MEL-5 melanoma
# [16] = system: LOX IMVI melanoma
# [17] = system: SK-MEL-28 melanoma
# [18] = system: HT29 colon
# [19] = system: SNB-75 CNS
# [20] = system: UACC-62 melanoma
SMILES,growth [1],growth [2],growth [3],growth [4],growth [5],growth [6] [%],growth [7],growth [8],growth [9],growth [10],growth [11],growth [12],growth [13],growth [14],growth [15],growth [16],growth [17],growth [18],growth [19],growth [20]
C=C1CC2(OC1=O)C(=O)N(CCCCCCCN1C(=O)C3(CC(=C)C(=O)O3)c3ccccc31)c1ccccc12 (stereo unspecified),58.2%,5% (active),-61.4% (active),-9.65% (active),-32.8% (active),60.3,82.6%,16.9%,65%,36.5%,-19.6% (active),67.9%,36.5%,45.7%,61.3%,-82.5% (active),9.63% (active),–,–,–
CC/C=C\C[C@H](O)C/C=C1/C(=O)C=C[C@@H]1C/C=C\CCCC(=O)OC(C)C,11.5%,-7.12% (active),-56.2% (active),7.13% (active),-82.7% (active),12.9,-24.7% (active),–,-51% (active),-31.3% (active),-33.5% (active),9.75% (active),-89.8% (active),-0.368% (active),-94.7% (active),-82.3% (active),–,-49.7% (active),46%,-41.7% (active)
Cc1cc2cc3cc(C)c(N(C)C)cc3nc2cc1N(C)C,25.4%,41.5%,28.4%,63.2%,24%,13.9,19.4%,8.78% (active),–,37.4%,71.6%,–,15.4%,4.41% (active),28.5%,24%,40.6%,15.9%,26.6%,58.5%
COc1cc(NC(N)=NCC(C)(C)COc2ccc(C(F)(F)F)cc2)cnc1C#N,81.6%,34.5%,57.6%,57%,41%,50.4,82.9%,72%,69.1%,45.6%,59.9%,70.6%,59.9%,49.3%,26.9%,67.1%,85.5%,–,–,61.7%
CCCCCCCCCCCCCC(=O)C(C)N (stereo unspecified),7.93% (active),-44.3% (active),77.8%,-54.1% (active),28%,37.7,56.3%,–,91.6%,63.7%,3.51% (active),77.5%,18.2%,3.08% (active),90.3%,-79.6% (active),–,13.8%,34.1%,-71.1% (active)
O=C(CCCN1CCOCC1)Nc1ccc(Cn2nnc3c2C(=O)c2nnn(Cc4ccc(NC(=O)CCCN5CCOCC5)cc4)c2C3=O)cc1,82.3%,20.9%,-74.3% (active),5.78% (active),84.5%,23.4,79.3%,–,-88% (active),60.6%,95.8%,59.5%,18.2%,55.5%,17.1%,-5.71% (active),–,1.66% (active),-87.9% (active),51.5%
COCCOC(=O)C1=C(C)NC(=S)NC1c1ccc2c(c1)OCO2 (stereo unspecified),108%,91.8%,108%,105%,101%,97.4,105%,99.2%,90.2%,104%,102%,100%,104%,95.7%,97.6%,101%,114%,–,–,102%
O=C1c2cccnc2C(=O)c2c1c(C(=O)OCCN1CCOCC1)c1ccccn21,-20.3% (active),-16% (active),-64.8% (active),9.01% (active),10.7%,13,-47% (active),–,-47% (active),-58.7% (active),-65.6% (active),3.55% (active),-47.5% (active),15.3%,-90.5% (active),-46% (active),–,-35.4% (active),-13.9% (active),-52.7% (active)
CCOC(=O)c1c2c(n3ccc(NC(=O)CCN(CC)CC)cc13)C(=O)c1ncccc1C2=O,66.5%,49.7%,76.9%,42.4%,67.2%,41.9,38%,–,57.3%,49.7%,50.3%,53.3%,53.2%,61.1%,45.1%,10.3%,–,38.4%,33%,50.8%
